Several values for one entry are separate records, joined by “and”; a condition that tells them apart may be missing. Equal values may be shown once. Where a structure was tested more than once in an assay, its records may differ in their call. Activity calls are given as the source filed them. Rule for the calls: active = hit-call score of the fitted dose curve at least 0.9, where 1 is the maximum; inactive = score below 0.9.
How the values were obtained:
[1] = read-out: Thrombomodulin, THBD (gene 7056); test: BSK_CASM3C_Thrombomodulin: BioMAP Diversity Plus: CASM3C Assay for Thrombomodulin Biomarker Activity (AID 2283051); conditions: primary human coronary artery smooth muscle cells; actives raise or lower the signal;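 note: thrombomodulin protein level measured by ELISA 24 h after dosing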
[2] = read-out: Tissue Factor, F3 (gene 2152); test: BSK_CASM3C_TissueFactor: BioMAP Diversity Plus: CASM3C Assay for Tissue Factor Biomarker Activity (AID 2283052); conditions: primary human coronary artery smooth muscle cells; actives raise or lower the signal;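 note: cell surface tissue factor protein level read by ELISA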
[3] = read-out: Interferon-gamma inducible Protein 10 (IP10), CXCL10 (gene 3627); test: BSK_hDFCGF_IP10: BioMAP Diversity Plus: hDFCGF Assay for Interferon-gamma inducible Protein 10 (IP10) Biomarker Activity (AID 2283053); conditions: primary human foreskin fibroblasts; actives raise or lower the signal
Procedure, shortened: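 Primary human foreskin fibroblasts exposed to chemicals for 24 h. IP-10 measured by ELISA; changes fitted bidirectionally against DMSO baseline.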

[4] = read-out: Urokinase-type plasminogen activator receptor (uPAR), PLAUR (gene 5329); test: BSK_CASM3C_uPAR: BioMAP Diversity Plus: CASM3C Assay for Urokinase-type plasminogen activator receptor (uPAR) Biomarker Activity (AID 2283054); conditions: primary human coronary artery smooth muscle cells; actives raise or lower the signal;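 note: cell-surface uPAR protein level quantified by ELISA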
[5] = read-out: Vascular cell adhesion molecule 1 (VCAM1), VCAM1 (gene 7412); test: BSK_CASM3C_VCAM1: BioMAP Diversity Plus: CASM3C Assay for Vascular cell adhesion molecule 1 (VCAM1) Biomarker Activity (AID 2283055); conditions: primary human coronary artery smooth muscle cells; actives raise or lower the signal;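 note: VCAM-1 protein level quantified by ELISA on the cells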
[6] = read-out: Collagen III, COL3A1 (gene 1281); test: BSK_hDFCGF_CollagenIII: BioMAP Diversity Plus: hDFCGF Assay for Collagen III Biomarker Activity (AID 2283056); conditions: primary human foreskin fibroblasts; actives raise or lower the signal
Procedure, shortened: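 Human foreskin primary fibroblasts were exposed to test chemicals for 24 h, after which collagen III was quantified by ELISA. Activity was fitted bidirectionally against DMSO as negative control and baseline.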

[7] = read-out: Epidermal growth factor receptor (EGFR), EGFR (gene 1956); test: BSK_hDFCGF_EGFR: BioMAP Diversity Plus: hDFCGF Assay for Epidermal growth factor receptor (EGFR) Biomarker Activity (AID 2283057); conditions: primary human foreskin fibroblasts; actives raise or lower the signal
Procedure, shortened: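 Primary human foreskin fibroblasts (hDFCGF system), sampled 24 h after dosing; EGFR quantified by ELISA. Bidirectional fit relative to DMSO baseline; SRB total-protein staining in parallel cultures for cytotoxicity.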

[8] = read-out: Interleukin-8 (IL8), CXCL8 (gene 3576); test: BSK_hDFCGF_IL8: BioMAP Diversity Plus: hDFCGF Assay for Interleukin-8 (IL8) Biomarker Activity (AID 2283058); conditions: primary human foreskin fibroblasts; actives raise or lower the signal
Procedure, shortened: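 hDFCGF human dermal fibroblasts; 24 h chemical exposure; IL-8 by ELISA; bidirectional curve fit vs DMSO baseline; gain or loss of signal scored.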

[9] = BSK_hDFCGF_Proliferation: Cell Proliferation Assessment in the BioMAP Diversity Plus: hDFCGF Assay (AID 2283059); conditions: primary human foreskin fibroblasts;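 note: curves fitted for both rise and fall of signal versus DMSO baseline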
Procedure, shortened: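 Steps: dose primary human dermal fibroblasts (foreskin); […] fix in 10% TCA; stain with 0.1% SRB; read 560 nm; fit gain or loss of signal against DMSO.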

[10] = read-out: Macrophage colony-stimulating factor (MCSF), CSF1 (gene 1435); test: BSK_hDFCGF_MCSF: BioMAP Diversity Plus: hDFCGF Assay for Macrophage colony-stimulating factor (MCSF) Biomarker Activity (AID 2283060); conditions: primary human foreskin fibroblasts; actives raise or lower the signal
Procedure, shortened: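 Human foreskin primary fibroblasts were treated with test chemical for 24 h, and M-CSF was then measured by ELISA. Data were fitted bidirectionally against DMSO as the negative control and activity baseline.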

Measured: AC50

CC(C)(C)c1ccc(CSc2cnn(C(C)(C)C)c(=O)c2Cl)cc1
active: [1] 31.8 µM | [6] 12.9 µM | [9] 4.68 µM | [10] 7.69 µM
inactive: all other assays above

CCOc1cc(Oc2ccc(C(F)(F)F)cc2Cl)ccc1[N+](=O)[O-]
active: [3] 6.48 µM | [6] 12.9 µM | [7] 14.2 µM | [9] 10.6 µM | [10] 6.77 µM
inactive: all other assays above

COC(=O)C(C)Oc1ccc(Oc2ccc(Cl)cc2Cl)cc1 (stereo unspecified)
active: [9] 29.5 µM and 36.7 µM
inactive: [1] | [2] | [3] | [4] | [5] | [6] | [8] | [9] | [10]

CS/C(C)=N/OC(=O)N(C)SN(C)C(=O)O/N=C(\C)SC
active: [3] 8.62 µM | [4] 31.5 µM | [5] 30.8 µM | [9] 3.73 µM
inactive: all other assays above

CC(Oc1ccc(Cl)cc1Cl)C(=O)O (stereo unspecified)
inactive: all assays above

COc1nc(NC(C)C)nc(NC(C)C)n1
not listed: [7]
inactive: all other assays above

COP(N)(=O)SC (stereo unspecified)
inactive: all assays above

CCNc1nc(Cl)nc(NC(C)C)n1
active: [4] 20 µM
not listed: [7]
inactive: all other assays above

OC(c1ccc(Cl)cc1)(c1cncnc1)c1ccccc1Cl (stereo unspecified)
active: [1] 16.6 µM | [9] 20 µM
inactive: all other assays above

O=C(O)COc1nc(Cl)c(Cl)cc1Cl
inactive: all assays above

Cc1cc(Cl)ccc1OCC(=O)O
inactive: all assays above

CCCN(CCC)c1c([N+](=O)[O-])cc(S(N)(=O)=O)cc1[N+](=O)[O-]
active: [1] 37.6 µM and 34.1 µM | [2] 21.1 µM and 34.7 µM and 30.7 µM | [3] 32.5 µM and 31.4 µM | [4] 34.5 µM [middle of 4 runs] | [5] 36.4 µM [middle of 4 runs] | [6] 30.9 µM and 16.5 µM | [8] 34.5 µM | [9] 24.3 µM [middle of 4 runs] | [10] 32.9 µM and 30.5 µM and 31.2 µM
inactive: [1] | [2] | [3] | [6] | [8] | [10]

COc1nc(C)nc(NC(=O)NS(=O)(=O)c2ccccc2Cl)n1
not listed: [7]
inactive: all other assays above

CNC(=O)ON=CC(C)(C)SC
active: [3] 5.4 µM | [4] 0.148 µM
not listed: [7]
inactive: all other assays above

COc1nc(C)nc(NC(=O)NS(=O)(=O)c2ccccc2CCC(F)(F)F)n1
active: [3] 148 nM and 33.8 µM and 3.97 µM | [6] 0.213 µM
inactive: [1] | [2] | [4] | [5] | [6] | [8] | [9] | [10]

Fc1ccc(Oc2ccnc3cc(Cl)cc(Cl)c23)cc1
active: [1] 18.6 µM | [3] 24.3 µM | [6] 12.1 µM | [9] 11.7 µM | [10] 16.4 µM
inactive: [2] | [4] | [5] | [7] | [8]

COP(=S)(OC)Oc1nc(Cl)c(Cl)cc1Cl
inactive: [2] | [4] | [5] | [8]
active: [1] 16.1 µM | [3] 25.4 µM | [6] 20 µM | [9] 28.2 µM | [10] 30 µM

C=CC1(C)OC(=O)N(c2cc(Cl)cc(Cl)c2)C1=O (stereo unspecified)
not listed: [7]
inactive: all other assays above

CN(C)C(=S)SSC(=S)N(C)C
active: [1] 9.88 µM | [3] 2.74 µM | [5] 11.5 µM | [6] 6.36 µM | [7] 5.9 µM | [8] 7.67 µM | [9] 2.76 µM | [10] 4.39 µM
inactive: [2] | [4]

CNC(=S)S
active: [1] 9.42 µM | [3] 20 µM | [9] 20 µM
inactive: all other assays above

CCON=C(CC)C1=C(O)CC(c2c(C)cc(C)cc2C)CC1=O (stereo unspecified)
inactive: all assays above

CCCCNC(=O)OCC#CI
active: [1] 4.72 µM and 36.3 µM | [2] 24.6 µM | [3] 3.5 µM and 5.34 µM | [4] 12.7 µM and 13.9 µM | [5] 11.1 µM and 14.6 µM | [6] 7.69 µM and 7.7 µM | [8] 10.2 µM and 11 µM | [9] 134 nM and 534 nM | [10] 5.14 µM and 9.67 µM
inactive: [2]

CCOC(=O)CC(SP(=S)(OC)OC)C(=O)OCC (stereo unspecified)
inactive: all assays above

C=CCC1=C(C)C(OC(=O)C2C(C=C(C)C)C2(C)C)CC1=O (stereo unspecified)
inactive: [1] | [2] | [4] | [5]
active: [1] 16.6 µM and 26.3 µM and 21 µM | [3] 31.7 µM [middle of 4 runs] | [5] 32.5 µM | [6] 21 µM [middle of 4 runs] | [8] 40.3 µM [middle of 4 runs] | [9] 16.5 µM [middle of 4 runs] | [10] 31.2 µM and 38.4 µM and 29.1 µM

CO/C=C(/C(=O)OC)c1ccccc1Oc1cc(Oc2ccccc2C#N)ncn1
inactive: [1] | [2] | [3] | [4] | [5] | [8] | [9] | [10]
active: [3] 12.1 µM | [6] 16.9 µM [middle of 4 runs] | [9] 30.2 µM and 34.3 µM and 25.5 µM

Reference: PubChem BioAssay (EPA / NIEHS)
